From ChEMBL document CHEMBL4513216, “Probing the Open Global Health Chemical Diversity Library for Multistage-Active Starting Points for Next-Generation Antimalarials” (ACS Infect Dis, 2020) come the findings set out here.

Hit rate of the full screen: of about 69,000 compounds, about 8,600 (12%) showed an effect of 50% or more. The sample holds strong results, similar compounds and a random draw of the others, so the mix is not that of the screen.

The test has as its system Plasmodium berghei. Nature of the test: Screen against P. berghei liver stage (PbLuc), transformed with Luciferase, at 10uM. Conditions: tested at 10 uM. In kind it is functional, HepG2.
Turning to `Cc1cc(C(=O)N2CCc3nc4sc(C)cc4c(=O)n3CC2)on1`, the INHIBITION is 53.2%. `Cc1cccc(CN2C(=O)CCC23CCN(c2ncc(F)cn2)CC3)n1`: the INHIBITION came to -26.8%. In the case of `CCn1c(C2CCCN(Cc3ccc(F)cc3Cl)C2)nn(C)c1=O` (centres undefined), the INHIBITION is given as -36.4%. As for `CCOc1ccc(C(=O)N(Cc2cnn(C)c2)C(C)C)cc1OCC`, the INHIBITION was 27.8%. The value for `O=C(Nc1ccccc1OCCc1ccccn1)N1CC[C@@H](O)C1` was -48.1%. For the molecule `Cc1nn(C)c2c(N(C)Cc3cccs3)nc(C3CC3)nc12`, the INHIBITION is reported as -17.2%. The value for `COc1cc(CN2C[C@@H]3CNC(=O)[C@H](C)[C@@H]3C2)cc(OC)c1` was -24.5%.

Turning to `COc1ccc(C[C@H]2CN(C(=O)c3cnoc3)CC[C@@H]2OC)cc1`, the INHIBITION is reported as -50.4%. For the molecule `COCC1CCCN(C(=O)c2ccc(NC(=O)CC(C)C)c(C)c2)C1` (centres undefined), the INHIBITION was 4.97%. For the molecule `O=C1C[C@H]2[C@@H](CCN2C(=O)c2cscn2)N1Cc1cccnc1`, the INHIBITION is 13.7%. With `O=C(Nc1cc(-c2ccccc2)on1)N1CC[C@H](O)C1`, the INHIBITION is listed as -51.7%.

On to `COc1ccnc(N2C[C@@H](NS(=O)(=O)N(C)C)[C@H](C(C)C)C2)n1`, for which the INHIBITION stood at -15.6%. Regarding `Cc1nnc(C(C)NCC2(c3ccc(Cl)cc3)CCOCC2)o1` (centres undefined), the INHIBITION is recorded as 11.8%. With `Cc1cccc(CN2CCC(c3nccn3CC(N)=O)CC2)n1`, the INHIBITION was determined as 58.3%. For the molecule `CSc1ccc(CN(CCO)Cc2nccn2C)cc1`, the INHIBITION is on record as 43.9%. The value for `Cc1ccc(N2CCCC(NCc3ccc4c(c3)CCO4)C2)nn1` (centres undefined) was 7.12%; that for `c1ccc(OC[C@@H]2CCC[C@@]23CNCCO3)nc1` was 31.3%. Consider `COc1ccc(C2=Nn3c(CN)nnc3-c3ccccc3C2)cc1`, for which the INHIBITION is 64%.

In the case of `O[C@H]1CN(CCCOc2ccccc2F)CC[C@@]12CCCO2`, the INHIBITION is given as 6.485%. For `O=C1CCC2(CCCN(C(=O)NCc3ccccc3)CC2)N1` (centres undefined), the INHIBITION turned out to be 8.74%.

On to `Cc1ccncc1C(=O)N1CCCC(C(=O)CCc2ccccc2)C1` (centres undefined), for which the INHIBITION is reported as -34.8%. `CC(=O)N1CCCN(Cc2csc(-c3ncccn3)n2)CC1`: the INHIBITION is listed as 30.8%. Consider `CCN1CCN(c2ccc(CNC(=O)c3sccc3C)cn2)CC1`, for which the INHIBITION worked out at -23.8%. As for `CC(NC(=O)NCCCN(C)S(C)(=O)=O)c1ccc(F)cc1` (centres undefined), the figure is 58.5%. Consider `CN(c1ncnc2sccc12)C1CCCN(c2cccnn2)C1` (centres undefined), for which the INHIBITION came to 7.18%. The value for `O=c1[nH]c(N2CC(O)C2)nc2c1cnn2-c1ccccc1` was 17.1%. For the molecule `COc1ccc(C[C@H]2CN(C(=O)CN(C)C)CC[C@H]2OC)cc1`, the INHIBITION was 41.6%. With `CC(=O)N1CCC(c2cnc(NC3CCOCC3)cn2)CC1`, the INHIBITION is reported as -20.6%. In the case of `Cc1nn(C)c(C)c1C1CCCN1CC(=O)NCc1ccco1` (centres undefined), the INHIBITION was 7.12%. As to `COCC1CN(Cc2ccncc2)Cc2nnn(CC3CC3)c21` (centres undefined), the INHIBITION turned out to be 45.1%.

As to `Cc1ncccc1NC(=O)[C@@H]1CCO[C@@H]2CCN(c3ccccc3)C[C@@H]21`, the INHIBITION came to 41.4%. The value for `Cc1nc(CN2CCOCC3(CCCN(c4cnccn4)C3)C2)cs1` (centres undefined) was 15.4%; that for `Cc1cnc(C(=O)N2C[C@@H]3CC[C@H]2CN(S(=O)(=O)N(C)C)C3)cn1` was 42%.

For the molecule `Cc1ccc(CN2CC3(CCN(C(=O)c4cscn4)C3)C2)s1`, the INHIBITION was 35.1%. With `Cn1ccnc(Nc2ccc3c(c2)CCN3C(=O)c2ccoc2)c1=O`, the INHIBITION was -21.6%. Consider `Cc1ccc(CN2CCO[C@@H]3C[C@@H](C(=O)NC(C)C)C[C@H]32)o1`, for which the INHIBITION was determined as -26.5%. Turning to `CCOC1COC2(CCN(S(=O)(=O)c3cccc(C)c3)CC2)C1` (centres undefined), the INHIBITION is 27.6%. As for `Cc1nccc([C@@H]2C[C@@H]3CCN(Cc4c(C)noc4C)C[C@H]3O2)n1`, the figure is 67.2%; as for `CC(C)c1noc(C(C)N2CCN(Cc3cccnc3)CC2)n1` (centres undefined), 15.5%; as for `COc1ccc(Cl)cc1Nc1nc(N)c(C(C)=O)s1`, 9.32%. As for `Cc1cn2c(n1)CCC(NC(=O)CCCOCc1ccccc1)C2` (centres undefined), the figure is 53.4%.

Consider `Cc1ccc(NCCCNc2nccc(-c3cn(C)nc3C)n2)nc1`, for which the INHIBITION is recorded as 51.2%. As for `OCCOCc1nnn2c1CN(c1ncccn1)CCC2`, the INHIBITION stood at 43.8%. Take `CC(C)(C)n1ncc(NCC(O)c2ccc(F)c(F)c2)c(Cl)c1=O` (centres undefined): the INHIBITION amounted to 84.5%. The value for `CC(NC(=O)C1=NN(C)C(=O)CC1)c1cccc(Cl)c1` (centres undefined) was 24.3%; that for `CN(C)C1CCCN(C(=O)c2ccc3sc4c(c3c2)CCNC4=O)CC1` (centres undefined) was 60.3%. Take `NC(=O)CC1CCN(C(=O)CCOc2ccc(Cl)cc2)CC1`: the INHIBITION is 23.2%. As to `CC(C)CCn1cc(C(C(=O)O)N2CCCN(C3CCCC3)CC2)cn1` (centres undefined), the INHIBITION was 33.9%. Regarding `COc1ccc(CCNC(=O)NCc2cccc(C(N)=O)c2)cc1OC`, the INHIBITION is 37.4%. Take `COCCn1ccnc1CN(Cc1ccccn1)CC(C)C`: the INHIBITION came to 44%. Regarding `CC(NC(=O)C1=NN(C)C(=O)CC1)c1ccc(Cl)cc1` (centres undefined), the INHIBITION is 20.9%.

Turning to `CN1C(=O)[C@@H]2CC[C@H]1CN(Cc1cccc(OCc3ccccn3)c1)C2`, the INHIBITION turned out to be 47.5%. For `Cc1nc(CN2CCN(CC(O)CN3CCOCC3)CC2)oc1C` (centres undefined), the INHIBITION was 4.34%. For the molecule `O=C(CCCNc1ncccn1)N1CCCC(n2cccn2)C1` (centres undefined), the INHIBITION amounted to 8.48%.
